Experimental findings from patent US20210230599, “STEM-LOOP COMPOSITIONS AND METHODS FOR INHIBITING INTERLEUKIN-8” (VITRISA THERAPEUTICS, INC., published 2021) are described below.

The target of this test is Interleukin-8 (IL8, CXCL8), C-terminal His-tagged (Homo sapiens, UniProt P10145 SEQ:1-72). Kind of test: competition; competition TR-FRET; G18U. The following applies: tags: C-terminal 6xHis (Sino Biological); ssRNA; 2'-F G, 2'-OMe A/C/U, 5' C6NH2, 3' idT. The method, then: To better understand the sequence requirements and to confirm the stem structures of members of the Aptamer 3 family as determined from sequence covariation analysis from both the primary and secondary (degenerate) selections, a series of variants which included mutations and deletions to the predicted stems were synthesized and screened (Table 24). Activity of each of these variants were tested using a time resolved competition TR-FRET assay in which the labeled parent Aptamer 3 was competed with increasing concentrations of unlabeled variants for binding to IL8 (FIG. 14). Briefly, 2-fold dilutions of thermally equilibrated aptamers were made in TR-FRET Buffer (50 mM MOPS, pH 7.4, 125 mM NaCl, 5 mM KCl, 50 μM CHAPS, 0.1 mg/mL BSA, 1 mM CaCl₂, and 1 mM MgCl₂). 5 μL of aptamer or control solution was added to 5 μl mix of 10 nM C-terminal His-tagged-IL8, 60 nM ALEXA FLUOR® 647-labeled Aptamer, and 5 nM anti-His-Eu (Perkin Elmer) in a black wall low volume 384 well plate (Greiner). For control, 5 μl of 1000-fold excess of unlabeled parent aptamer or 5 μl TR-FRET buffer alone was added to the mix of ALEXA FLUOR® 647-labeled aptamer, His-IL8, and anti-His-Eu. The plate was covered with a plate seal and subsequently incubated in the dark for 1 hour at room temperature. The plate was read on a Biotek CYTATION™ 5 plate reader. […]
Background: In TR-FRET formats the signal depends on donor and acceptor labels being close together.
Sequence UGAUGACGGUAGAUUACUGGUAGAGUGACCGCAUCU returned a binding signal greater than 10 fold worse than Aptamer 3.
